Experimental data taken from PubChem BioAssay (NCATS).
Records with an inconclusive call do not appear. Where a call stands in place of a potency, no number is given. The source made the active and inactive calls. Calls come from the whole dose curve; as a rule, active = well fitted curve in the direction sought with a large enough effect; inconclusive = small, poorly fitted or top-dose-only effect, or another doubt; inactive = no such curve, though single readings can be large; an effect the other way counts as inactive or inconclusive.

Key:
Furin (Homo sapiens) = Furin (Homo sapiens) (UniProt P09958); experiment: Furin counterscreen qHTS for Zika virus inhibitors (AID 1347149); note: nearly all actives have a fitted effect of over 70% in size; note: potency is the fitted concentration of half-maximal effect
In short: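 Fluorogenic cleavage of BOC-RVRR-AMC (2 microM final, Km ~15 µM) was monitored (ex 340, em 450 nm) at 37C after 15 min RT preincubation of 5 nM furin with compounds in HEPES pH 7.0 buffer with CaCl2 and Triton X-100. Percent inhibition was fitted to a 4-parameter Hill curve.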

[1] = tested on: Zika virus NS2B-NS3 protease; experiment: Primary screen GU AMC qHTS for Zika virus inhibitors (AID 1347154); note: nearly all actives have a fitted effect of over 70% in size; note: potency is the fitted concentration of half-maximal effect
In short: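 Unlinked Zika NS2B hydrophilic domain/NS3 protease domain noncovalent complex (25 nM final) in 10 mM Tris-HCl pH 8.0, 0.01% Tween 20, with AMC peptide substrate. Fluorescence (ex 340, em 450 nm) change over 15 min, room temperature; percent inhibition fitted to 4-parameter Hill equation.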

[2] = Confirmatory screen NINDS Rhodamine qHTS for Zika virus inhibitors (AID 1347161); note: nearly all actives have a fitted effect of over 60% in size; note: potency is the fitted concentration of half-maximal effect
In short: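 Purified linked NS2B-NS3 protease (NS2B hydrophilic domain joined to NS3 protease by flexible linker), 25 nM in 10 mM Tris-HCl pH 8.0, 0.01% Tween 20. Compounds titrated, 15 min preincubation at room temperature; 1.5 microM Rhodamine110 substrate, FITC fluorescence change over 15 min.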

[3] = Vero cells viability qHTS for Zika virus inhibitors (AID 1347167)
In short: (§1)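 Counter-screen for cytotoxicity of hits from NS2B-NS3 protease qHTS. Overnight-attached cells (2.5 x 10^5 cells/mL, DMEM/4% FBS) were dosed in titration, incubated 24 to 48 hours, then assayed by CellTiter Glo.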

[4] = HepG2 cells viability qHTS for Zika virus inhibitors (AID 1347168)
In short: as §1

[5] = Tertiary RLuc qRT-PCR qHTS assay for Zika virus inhibitors (AID 1347169); note: nearly all actives have a fitted effect of over 55% in size; note: potency is the fitted concentration of half-maximal effect
In short: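 Vero cells (1,000/well) infected with recombinant ZIKV-RLuc (Cambodian) at MOI 1-2 after compound addition, 48-72 hrs at 37 degrees C. Live-cell Renilla luciferase substrate added; luminescence read after 1-1.5 hrs.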

[6] = target: N-terminal Xaa-Pro-Lys N-methyltransferase 1 (Homo sapiens) (UniProt Q9BV86); experiment: qHTS Assay for Inhibitors of N-terminal methyltransferase 1 (NTMT1): LOPAC validation of the NTMT1 SAHH-coupled ThioGlo3 Assay (AID 1347143); note: nearly all actives have a fitted effect of over 70% in size
In short: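 Fluorescence read-out (excitation 340nm, emission 450nm) of SAH-derived thiol, measured via SAHH coupling and ThioGlo3, taken immediately and after a 30 min room-temperature reaction, then normalized to the background read. Enzyme: NTMT1 at 125nM; cofactor SAM 100uM in the added reagent.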

[7] = target: Lysine-specific demethylase 5B (Homo sapiens) (UniProt Q9UGL1); experiment: Optimization screen for KDM5B Histone Demethylases FDH coupled qHTS against the LOPAC library (AID 1347166)
In short: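 KDM5BDeltaAP (200nM final) preincubated 10 min with compound, then 12.5uM H3K4Me3, 25uM a-ketoglutarate, ascorbate, Fe(II), NAD+ and FDH added; 50mM HEPES pH 7.5, 0.01% Tween-20. NADH fluorescence (340/450 nm) change over 30 min, room temperature.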

[8] = tested on: Zika virus NS2B-NS3 protease (unlinked); experiment: Optimization of GU AMC qHTS for Zika virus inhibitors: Unlinked NS2B-NS3 protease assay (AID 1347151); note: nearly all actives have a fitted effect of over 80% in size; note: potency is the fitted concentration of half-maximal effect
In short: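 Noncovalent NS2B hydrophilic domain–NS3 protease complex (25 nM final) in 10 mM Tris-HCl pH 8.0, 0.01% Tween 20; AMC substrate, room temperature 15 min (~20% conversion); fluorescence change normalized, 4-parameter Hill fit.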

[9] = tested on: Zika virus NS2B-NS3 protease (unlinked complex); experiment: Confirmatory screen GU AMC qHTS for Zika virus inhibitors (AID 1347153); note: nearly all actives have a fitted effect of over 70% in size
In short: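 Fluorescence change (ex 340/em 450 nm) over 15 min, ~20% substrate conversion, normalized to no-inhibitor and no-enzyme controls, then Hill-fitted. Unlinked protease at 25 nM; AMC peptide 10 µM.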

[10] = tested on: Zika virus NS2B-NS3 protease (linked); experiment: 384 well plate NINDS AMC confirmatory qHTS for Zika virus inhibitors (AID 1347163); conditions: Recombinant NS2B-NS3 protease, Ac-VKTGKR-AMC fluorescence; note: potency is the fitted concentration of half-maximal effect; nearly all actives have a fitted effect of over 50% in size
In short: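 Linked protease 5/30/60 nM final; cpds up to 1 mM final, ~15 min preinc. Substrate Ac-VKTGKR-AMC 30 microM final. RT, dark, 25 min; FI ex 355/em 460; normalized to no-enzyme/no-inhibitor ctrls.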

[11] = tested on: Zika virus NS2B-NS3 protease (linked construct); experiment: 384 well plate NINDS Rhodamine confirmatory qHTS for Zika virus inhibitors (AID 1347164);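 note: fluorescence from protease cleavage of Ac-LKRR-rhodamine 110 substrate; potency is the fitted concentration of half-maximal effect; nearly all actives have a fitted effect of over 65% in size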
In short: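 Linked NS2B-NS3 protease (final 5, 30 or 60 nM) preincubated ~15 minutes with compounds, then 10 microM Ac-LKRR-Rhodamine 110 added. Fluorescence (485/538 nm) read after 25 minutes at room temperature, normalized to no-enzyme and no-inhibitor controls.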

[12] = tested on: Zika virus NS2B-NS3 protease (unlinked complex); experiment: Primary screen GU Rhodamine qHTS for Zika virus inhibitors: Unlinked NS2B-NS3 protease assay (AID 1347159); note: nearly all actives have a fitted effect of over 60% in size
In short: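 A qHTS format was used, with compound concentrations ranging up to 114 microM. Each compound was preincubated with 25 nM NS2B-NS3 protease, and the substrate was then added at 1.5 microM. Curves were fitted with a 4-parameter Hill model.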

[13] = tested on: Zika virus NS2B-NS3 protease (linked construct); experiment: Primary screen NINDS Rhodamine qHTS for Zika virus inhibitors (AID 1347160); note: nearly all actives have a fitted effect of over 55% in size
In short: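 Kinetic fluorescence (Ex 480 nm, Em 540 nm) over 15 min with 1.5 microM Rhodamine110 peptide and 25 nM linked protease.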

Sequence of Lysine-specific demethylase 5B (Homo sapiens) (Q9UGL1 whole entry, looked up): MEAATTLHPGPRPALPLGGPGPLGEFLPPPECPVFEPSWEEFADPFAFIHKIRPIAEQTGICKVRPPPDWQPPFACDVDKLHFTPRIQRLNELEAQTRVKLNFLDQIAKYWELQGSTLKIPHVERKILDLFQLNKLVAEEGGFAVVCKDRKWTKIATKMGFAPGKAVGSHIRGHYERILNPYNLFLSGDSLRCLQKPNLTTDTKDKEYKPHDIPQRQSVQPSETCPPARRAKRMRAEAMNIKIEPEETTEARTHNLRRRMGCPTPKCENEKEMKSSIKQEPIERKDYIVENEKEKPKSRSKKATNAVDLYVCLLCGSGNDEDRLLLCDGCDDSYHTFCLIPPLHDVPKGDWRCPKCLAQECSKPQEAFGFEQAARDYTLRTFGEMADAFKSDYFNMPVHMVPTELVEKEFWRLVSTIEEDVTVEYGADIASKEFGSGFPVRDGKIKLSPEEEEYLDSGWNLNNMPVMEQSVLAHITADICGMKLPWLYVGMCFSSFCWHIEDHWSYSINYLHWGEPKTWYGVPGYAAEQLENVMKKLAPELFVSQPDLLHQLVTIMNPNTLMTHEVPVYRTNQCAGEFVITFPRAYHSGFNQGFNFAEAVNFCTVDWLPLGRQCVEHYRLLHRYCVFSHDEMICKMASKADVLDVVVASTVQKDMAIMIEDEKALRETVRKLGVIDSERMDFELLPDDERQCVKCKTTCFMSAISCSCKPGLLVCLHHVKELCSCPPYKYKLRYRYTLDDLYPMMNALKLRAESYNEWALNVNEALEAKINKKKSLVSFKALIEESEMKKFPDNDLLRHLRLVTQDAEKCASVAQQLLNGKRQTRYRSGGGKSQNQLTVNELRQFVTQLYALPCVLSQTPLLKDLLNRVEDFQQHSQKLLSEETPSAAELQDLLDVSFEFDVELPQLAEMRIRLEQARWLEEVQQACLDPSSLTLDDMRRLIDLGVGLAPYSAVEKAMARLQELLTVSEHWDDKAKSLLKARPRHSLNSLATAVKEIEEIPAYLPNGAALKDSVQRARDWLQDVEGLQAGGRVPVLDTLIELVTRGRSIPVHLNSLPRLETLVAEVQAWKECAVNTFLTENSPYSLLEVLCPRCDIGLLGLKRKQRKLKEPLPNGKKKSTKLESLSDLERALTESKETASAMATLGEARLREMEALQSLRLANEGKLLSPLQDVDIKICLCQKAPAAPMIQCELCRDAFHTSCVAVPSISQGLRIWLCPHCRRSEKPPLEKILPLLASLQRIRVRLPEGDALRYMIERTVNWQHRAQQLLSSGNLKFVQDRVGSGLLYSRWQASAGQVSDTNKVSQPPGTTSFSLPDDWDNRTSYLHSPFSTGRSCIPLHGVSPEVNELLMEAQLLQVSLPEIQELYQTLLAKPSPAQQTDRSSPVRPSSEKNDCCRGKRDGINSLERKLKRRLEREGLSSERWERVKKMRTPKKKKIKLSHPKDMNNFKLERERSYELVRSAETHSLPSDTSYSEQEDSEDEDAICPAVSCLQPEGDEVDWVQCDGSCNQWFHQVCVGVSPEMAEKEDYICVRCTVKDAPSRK
Sequence of N-terminal Xaa-Pro-Lys N-methyltransferase 1 (Homo sapiens) (Q9BV86 whole entry, looked up): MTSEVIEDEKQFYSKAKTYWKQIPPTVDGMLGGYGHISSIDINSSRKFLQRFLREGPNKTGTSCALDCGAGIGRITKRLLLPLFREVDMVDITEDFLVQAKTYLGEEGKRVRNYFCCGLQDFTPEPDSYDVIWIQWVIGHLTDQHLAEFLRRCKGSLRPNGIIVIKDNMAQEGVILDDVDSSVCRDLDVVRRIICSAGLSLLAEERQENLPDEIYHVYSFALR
Sequence of Furin (Homo sapiens) (P09958 whole entry, looked up): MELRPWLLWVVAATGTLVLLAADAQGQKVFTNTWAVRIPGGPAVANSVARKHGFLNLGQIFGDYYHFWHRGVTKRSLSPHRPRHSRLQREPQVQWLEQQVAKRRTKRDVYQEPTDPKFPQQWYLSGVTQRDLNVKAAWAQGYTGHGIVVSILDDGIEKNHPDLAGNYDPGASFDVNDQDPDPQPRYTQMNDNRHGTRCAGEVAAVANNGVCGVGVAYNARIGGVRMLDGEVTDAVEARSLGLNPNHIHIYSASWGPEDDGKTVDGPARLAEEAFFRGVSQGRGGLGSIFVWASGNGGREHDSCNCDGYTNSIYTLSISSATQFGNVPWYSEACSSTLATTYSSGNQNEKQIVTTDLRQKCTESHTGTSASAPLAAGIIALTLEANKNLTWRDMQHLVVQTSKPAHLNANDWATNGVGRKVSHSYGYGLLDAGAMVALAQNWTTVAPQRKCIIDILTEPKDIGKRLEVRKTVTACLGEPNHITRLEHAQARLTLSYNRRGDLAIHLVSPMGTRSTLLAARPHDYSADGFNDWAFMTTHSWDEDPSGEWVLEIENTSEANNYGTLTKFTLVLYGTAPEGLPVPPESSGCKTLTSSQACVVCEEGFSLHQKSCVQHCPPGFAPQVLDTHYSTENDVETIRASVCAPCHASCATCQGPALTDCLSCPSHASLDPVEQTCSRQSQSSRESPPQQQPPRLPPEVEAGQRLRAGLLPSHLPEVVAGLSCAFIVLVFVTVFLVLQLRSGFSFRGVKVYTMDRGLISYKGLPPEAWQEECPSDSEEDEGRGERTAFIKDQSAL

## CN1CCN(c2cc3c(nn2)Oc2ccccc2N3C)CC1
Furin (Homo sapiens)
  Potency: 11.8 µM (active)
[1]
  Potency: 9.89 µM (active)
[2]
  Potency: inactive
[3]
  outcome: inactive
[4]
  outcome: inactive
[5]
  Potency: inactive

## NCCCCCCCCCCN
[6]
  Potency: inactive
[7]
  outcome: inactive

## C=C[C@H]1CN2CC[C@@H]1C[C@@H]2[C@@H](O)c1ccnc2ccc(OC)cc12
[8]
  Potency: 26.7 µM (active)

## Oc1ccccc1O
[8]
  Potency: inactive

## Oc1ccc(C2CNCc3sccc32)cc1O (centres undefined)
[8]
  Potency: inactive

## CC[C@@H](C)[C@H]1O[C@]2(CC[C@H]1C)C[C@@H]1C[C@@H](CC=C(C)[C@@H](O[C@H]3C[C@H](OC)[C@@H](O[C@H]4C[C@H](OC)[C@@H](O)[C@H](C)O4)[C@H](C)O3)[C@@H](C)C=CC=C3CO[C@@H]4[C@H](O)C(C)=C[C@@H](C(=O)O1)[C@]34O)O2
Furin (Homo sapiens)
  Potency: inactive
[7]
  outcome: inactive
[5]
  Potency: 3.7 µM (active)

## C=C[C@@H]1CN2CC[C@@H]1C[C@H]2[C@H](O)c1ccnc2ccc(OC)cc12
Furin (Homo sapiens)
  Potency: 24.1 µM (active)
[9]
  outcome: inactive
[2]
  Potency: inactive
[3]
  outcome: inactive

## Nc1nc2ccc(Cl)cc2n2c(-c3ccccc3)nnc12
[8]
  Potency: inactive

## OCC1O[C@H]([S-])[C@H](O)[C@@H](O)[C@@H]1O.[Au+] (some centres undefined)
[8]
  Potency: inactive

## Cn1c(=O)c(-c2c(Cl)cccc2Cl)cc2cnc(Nc3ccc(N4CCOCC4)cc3)nc21
[8]
  Potency: inactive

## O=C1NC(=O)c2c1c(-c1ccccc1)cc1[nH]c3ccc(O)cc3c21
[8]
  Potency: inactive
[1]
  Potency: inactive

## O=C(c1cc(O)c(O)c([N+](=O)[O-])c1)c1ccccc1F
Furin (Homo sapiens)
  Potency: inactive
[8]
  Potency: 2.99 µM (active)
[9]
  outcome: inactive
[2]
  Potency: 17.5 µM (active)
[10]
  Potency: 112 µM (active)
[11]
  Potency: 0.398 µM (active)
[4]
  outcome: inactive

## Nc1nc(SCc2ccc([N+](=O)[O-])cc2)c2ncn([C@@H]3O[C@H](CO)[C@@H](O)[C@H]3O)c2n1
[8]
  Potency: inactive
[1]
  Potency: inactive
[7]
  outcome: inactive

## O=C1NC(=O)/C(=C/c2ccc3nccnc3c2)S1
[8]
  Potency: inactive

## NC(CCCP(=O)(O)O)C(=O)O (centres undefined)
[6]
  Potency: inactive
[7]
  outcome: inactive

## Oc1cc2c(cc1O)CN(C(=S)NCCc1ccc(Cl)cc1)CCC2
Furin (Homo sapiens)
  Potency: inactive
[9]
  outcome: inactive
[1]
  Potency: inactive
[7]
  outcome: inactive
[3]
  outcome: inactive
[4]
  outcome: inactive
[5]
  Potency: 13.1 µM (active)

## COc1ccccc1CN[C@@H]1CCCN[C@@H]1c1ccccc1
[8]
  Potency: inactive

## Nc1ccn([C@@H]2O[C@H](CO)[C@@H](O)[C@@H]2O)c(=O)n1
[8]
  Potency: inactive

## COc1ccc2c(c1)CCC1C2CC[C@@]2(C)C1CC[C@@H]2NCCCCCCN1C(=O)CCC1=O (some centres undefined)
[6]
  Potency: inactive
[7]
  outcome: inactive

## CSc1nc(N)c2ncn([C@@H]3O[C@H](COP(=O)(O)OP(=O)(O)OP(=O)(O)O)[C@@H](O)[C@H]3O)c2n1
[8]
  Potency: inactive
[1]
  Potency: inactive
[7]
  outcome: inactive

## O=C(O)CC[C@@H](C(=O)O)N1C(=O)c2ccccc2C1=O
[8]
  Potency: inactive
[7]
  outcome: inactive

## Nc1ncnc2c1ncn2[C@@H]1O[C@H](COP(=O)(O)CP(=O)(O)OP(=O)(O)O)[C@@H](O)[C@H]1O
[8]
  Potency: inactive
[1]
  Potency: inactive
[7]
  outcome: inactive

## C[N+]1(C)CCC(OC(=O)C(c2ccccc2)c2ccccc2)CC1
[8]
  Potency: inactive
[1]
  Potency: inactive
[7]
  outcome: inactive

## Nc1nc(Cl)nc2c1ncn2[C@@H]1O[C@H](CO)[C@@H](O)[C@H]1O
[8]
  Potency: inactive
[1]
  Potency: inactive
[7]
  outcome: inactive

## CNC(=O)[C@H]1O[C@@H](n2cnc3c(NCc4cccc(I)c4)ncnc32)[C@H](O)[C@@H]1O
[8]
  Potency: inactive
[1]
  Potency: inactive
[7]
  outcome: inactive

## Fc1ccc2[nH]c(CN3CCN(c4ccccn4)CC3)cc2c1
[8]
  Potency: inactive
[12]
  Potency: inactive
[13]
  Potency: inactive

## COc1ccccc1CNCCCCCCNCCCCCCCCNCCCCCCNCc1ccccc1OC
[8]
  Potency: inactive
[1]
  Potency: inactive
[7]
  outcome: inactive

## OCC1O[C@H](O)C(Cl)C(O)C1O (some centres undefined)
[8]
  Potency: inactive
[7]
  outcome: inactive

## CC1OC1P(=O)(O)O (centres undefined)
[8]
  Potency: inactive
[7]
  outcome: inactive
